# A number with no mark means an inactive call. Records with an inconclusive call do not appear. Entries that show only a call come without a potency. Activity calls are given as the source filed them. Unless noted, calls follow the shape of the dose curve; as a rule, active = well fitted curve in the direction sought with a large enough effect in the repeat runs; inconclusive = weak or mixed curves; inactive = no such curve, though single readings can be large; an effect the other way counts as inactive or inconclusive.
# Columns and labels:
# [1] = target: Cytochrome P450 2C19 (Homo sapiens) (UniProt P33261); test: Cytochrome P450 Family 2 Subfamily C Member 19 (CYP2C19) small molecule antagonists: luciferase reporter qHTS assay (AID 1671197); also: nearly all actives have a fitted effect of over 65% in size; also: potency is read from the fitted curve at half-maximal effect
# Sequence of Cytochrome P450 2C19 (Homo sapiens) (P33261 whole entry, looked up): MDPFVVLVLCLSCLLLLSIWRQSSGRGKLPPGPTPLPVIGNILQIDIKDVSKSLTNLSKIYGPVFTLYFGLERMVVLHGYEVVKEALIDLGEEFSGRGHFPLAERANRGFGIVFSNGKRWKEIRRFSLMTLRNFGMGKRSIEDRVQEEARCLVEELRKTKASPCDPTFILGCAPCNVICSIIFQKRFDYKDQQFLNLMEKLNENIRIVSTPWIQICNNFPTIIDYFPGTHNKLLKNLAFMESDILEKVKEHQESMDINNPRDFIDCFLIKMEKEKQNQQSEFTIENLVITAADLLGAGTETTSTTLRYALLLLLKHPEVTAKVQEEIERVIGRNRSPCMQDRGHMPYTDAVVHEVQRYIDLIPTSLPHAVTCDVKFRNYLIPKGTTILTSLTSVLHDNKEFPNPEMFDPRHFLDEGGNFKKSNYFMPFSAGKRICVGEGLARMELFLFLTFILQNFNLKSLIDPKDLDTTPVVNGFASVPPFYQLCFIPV
# Summary of the method: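 Light output is proportional to CYP2C19 activity: proluciferin substrate is converted to luciferin, then detected by a luciferin detection reagent that also stops the 1 h, 37C NADPH-driven reaction. Ketoconazole serves as positive control.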
# [2] = target: Cytochrome P450 2C9 (Homo sapiens) (UniProt P11712); test: Cytochrome P450 Family 2 Subfamily C Member 9 (CYP2C9) small molecule antagonists: luciferase reporter qHTS assay (AID 1671198); also: nearly all actives have a fitted effect of over 50% in size; also: potency is read from the fitted curve at half-maximal effect
# Sequence of Cytochrome P450 2C9 (Homo sapiens) (P11712 whole entry, looked up): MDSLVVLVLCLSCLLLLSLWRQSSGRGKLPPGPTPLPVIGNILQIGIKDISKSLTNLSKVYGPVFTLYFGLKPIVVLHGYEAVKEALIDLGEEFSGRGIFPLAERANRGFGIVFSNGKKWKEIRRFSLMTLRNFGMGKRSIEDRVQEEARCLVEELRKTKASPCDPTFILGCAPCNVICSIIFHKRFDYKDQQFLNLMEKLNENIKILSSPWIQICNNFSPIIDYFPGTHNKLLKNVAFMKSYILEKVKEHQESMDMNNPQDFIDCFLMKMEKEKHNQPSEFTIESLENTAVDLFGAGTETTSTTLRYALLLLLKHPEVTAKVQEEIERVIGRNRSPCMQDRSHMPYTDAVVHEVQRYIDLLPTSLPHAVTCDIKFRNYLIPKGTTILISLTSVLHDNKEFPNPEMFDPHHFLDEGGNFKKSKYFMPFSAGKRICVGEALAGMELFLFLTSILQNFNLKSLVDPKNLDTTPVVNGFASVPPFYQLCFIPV
# Summary of the method: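 CYP2C9 activity was measured with a P450-Glo proluciferin substrate. Enzyme–substrate mix was held with compound for 10 min at room temperature, then NADPH regeneration solution was added for 1 h at 37C. Luciferin product was read as luminescence.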
# [3] = target: Cytochrome P450 1A2 (Homo sapiens) (UniProt P05177); test: Cytochrome P450 Family 1 Subfamily A Member 2 (CYP1A2) small molecule antagonists: luciferase reporter qHTS assay (AID 1671199); also: nearly all actives have a fitted effect of over 50% in size; also: potency is read from the fitted curve at half-maximal effect
# Sequence of Cytochrome P450 1A2 (Homo sapiens) (P05177 whole entry, looked up): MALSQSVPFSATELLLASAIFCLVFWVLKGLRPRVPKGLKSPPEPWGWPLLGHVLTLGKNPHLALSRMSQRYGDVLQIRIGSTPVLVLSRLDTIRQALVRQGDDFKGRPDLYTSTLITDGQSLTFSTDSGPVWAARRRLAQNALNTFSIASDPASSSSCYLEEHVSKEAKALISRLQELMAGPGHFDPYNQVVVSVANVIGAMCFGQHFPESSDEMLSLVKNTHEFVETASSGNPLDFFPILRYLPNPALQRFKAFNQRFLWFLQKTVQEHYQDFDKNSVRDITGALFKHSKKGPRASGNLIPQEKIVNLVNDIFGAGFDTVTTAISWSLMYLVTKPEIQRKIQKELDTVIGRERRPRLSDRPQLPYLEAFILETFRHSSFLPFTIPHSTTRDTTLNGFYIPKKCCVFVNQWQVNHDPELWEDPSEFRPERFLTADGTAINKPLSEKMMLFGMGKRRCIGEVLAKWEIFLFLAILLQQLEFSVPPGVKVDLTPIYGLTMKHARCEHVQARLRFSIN
# Summary of the method: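 Luminescence from luciferin formed by CYP1A2 from a proluciferin substrate, read 20 min after detection reagent. Compound was pre-incubated 10 min with enzyme-substrate, and reaction started with NADPH regeneration solution for 1 h at room temperature; furafylline control.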
# [4] = target: Voltage-gated inwardly rectifying potassium channel KCNH2 (Homo sapiens) (UniProt Q12809); test: Human Ether-a-go-go-Related Gene (hERG) channel small molecule antagonists: fluorescence cell-based qHTS assay (AID 1671200); also: nearly all actives have a fitted effect of over 50% in size; also: potency is read from the fitted curve at half-maximal effect
# Sequence of Voltage-gated inwardly rectifying potassium channel KCNH2 (Homo sapiens) (Q12809 whole entry, looked up): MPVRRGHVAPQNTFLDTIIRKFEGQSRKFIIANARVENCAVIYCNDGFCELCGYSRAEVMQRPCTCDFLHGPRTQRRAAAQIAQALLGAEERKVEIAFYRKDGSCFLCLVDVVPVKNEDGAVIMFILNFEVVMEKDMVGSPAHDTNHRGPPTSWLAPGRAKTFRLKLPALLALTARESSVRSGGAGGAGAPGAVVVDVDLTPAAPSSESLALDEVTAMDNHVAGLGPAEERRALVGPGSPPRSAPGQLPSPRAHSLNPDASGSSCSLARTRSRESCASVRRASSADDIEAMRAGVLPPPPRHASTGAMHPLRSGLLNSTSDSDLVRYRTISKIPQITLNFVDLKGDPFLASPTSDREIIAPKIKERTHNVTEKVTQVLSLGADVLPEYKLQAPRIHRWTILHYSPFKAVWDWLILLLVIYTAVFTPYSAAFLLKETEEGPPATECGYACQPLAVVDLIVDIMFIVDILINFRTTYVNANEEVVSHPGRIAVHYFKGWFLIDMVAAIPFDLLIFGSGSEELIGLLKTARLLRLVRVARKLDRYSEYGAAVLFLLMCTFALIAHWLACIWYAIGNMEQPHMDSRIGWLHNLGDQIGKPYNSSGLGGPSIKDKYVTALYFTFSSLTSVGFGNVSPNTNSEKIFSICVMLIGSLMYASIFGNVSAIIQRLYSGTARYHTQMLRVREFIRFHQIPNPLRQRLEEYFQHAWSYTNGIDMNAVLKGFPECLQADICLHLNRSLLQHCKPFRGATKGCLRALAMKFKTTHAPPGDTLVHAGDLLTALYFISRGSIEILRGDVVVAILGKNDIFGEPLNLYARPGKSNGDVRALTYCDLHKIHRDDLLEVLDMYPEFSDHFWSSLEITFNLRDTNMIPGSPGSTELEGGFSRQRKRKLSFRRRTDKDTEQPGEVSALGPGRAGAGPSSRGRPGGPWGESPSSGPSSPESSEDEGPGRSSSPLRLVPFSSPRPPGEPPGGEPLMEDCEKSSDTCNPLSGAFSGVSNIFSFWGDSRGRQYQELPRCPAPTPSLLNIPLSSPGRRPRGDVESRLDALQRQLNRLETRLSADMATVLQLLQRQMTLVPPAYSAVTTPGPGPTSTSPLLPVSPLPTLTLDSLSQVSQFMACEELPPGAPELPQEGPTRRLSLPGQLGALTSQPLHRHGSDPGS
# Summary of the method: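 Quantitative HTS in hERG-U2OS cells: thallium entry through the channel reports activity, read as continuous 480/540 nm fluorescence over 2 min after stimulus addition.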
# [5] = target: Cytochrome P450 3A4 (Homo sapiens) (UniProt P08684); test: Cytochrome P450 Family 3 Subfamily A Member 4 (CYP3A4) small molecule antagonists: luciferase reporter qHTS assay (AID 1671201); also: nearly all actives have a fitted effect of over 50% in size; also: potency is read from the fitted curve at half-maximal effect
# Sequence of Cytochrome P450 3A4 (Homo sapiens) (P08684 whole entry, looked up): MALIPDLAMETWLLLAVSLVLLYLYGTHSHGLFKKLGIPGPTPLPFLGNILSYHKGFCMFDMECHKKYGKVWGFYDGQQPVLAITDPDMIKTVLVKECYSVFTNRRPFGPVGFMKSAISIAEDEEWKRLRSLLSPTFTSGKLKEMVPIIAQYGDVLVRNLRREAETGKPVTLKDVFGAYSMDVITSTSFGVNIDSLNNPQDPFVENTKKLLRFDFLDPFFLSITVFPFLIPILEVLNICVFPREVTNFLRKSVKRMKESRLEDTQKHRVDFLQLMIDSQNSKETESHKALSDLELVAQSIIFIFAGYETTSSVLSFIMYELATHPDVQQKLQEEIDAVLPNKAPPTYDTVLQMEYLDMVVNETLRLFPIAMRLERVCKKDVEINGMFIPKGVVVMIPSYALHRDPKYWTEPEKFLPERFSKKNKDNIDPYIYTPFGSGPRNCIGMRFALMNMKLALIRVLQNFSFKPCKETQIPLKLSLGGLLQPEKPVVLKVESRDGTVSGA
# Summary of the method: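 Inhibition of CYP3A4 is measured as loss of light: the enzyme converts a proluciferin substrate to luciferin, detected luminescently. Reaction ran 1 h at room temperature with NADPH regeneration after a 10 min compound preincubation.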
# [6] = target: Acetylcholinesterase (Homo sapiens) (UniProt P22303); test: Acetylcholinesterase (AChE) small molecule antagonists: enzyme-based qHTS assay (AID 1347397; calls by dose curve; also: nearly all actives have a fitted effect of over 55% in size); settings: Potency: AChE enzyme activity inhibition
# Sequence of Acetylcholinesterase (Homo sapiens) (P22303 whole entry, looked up): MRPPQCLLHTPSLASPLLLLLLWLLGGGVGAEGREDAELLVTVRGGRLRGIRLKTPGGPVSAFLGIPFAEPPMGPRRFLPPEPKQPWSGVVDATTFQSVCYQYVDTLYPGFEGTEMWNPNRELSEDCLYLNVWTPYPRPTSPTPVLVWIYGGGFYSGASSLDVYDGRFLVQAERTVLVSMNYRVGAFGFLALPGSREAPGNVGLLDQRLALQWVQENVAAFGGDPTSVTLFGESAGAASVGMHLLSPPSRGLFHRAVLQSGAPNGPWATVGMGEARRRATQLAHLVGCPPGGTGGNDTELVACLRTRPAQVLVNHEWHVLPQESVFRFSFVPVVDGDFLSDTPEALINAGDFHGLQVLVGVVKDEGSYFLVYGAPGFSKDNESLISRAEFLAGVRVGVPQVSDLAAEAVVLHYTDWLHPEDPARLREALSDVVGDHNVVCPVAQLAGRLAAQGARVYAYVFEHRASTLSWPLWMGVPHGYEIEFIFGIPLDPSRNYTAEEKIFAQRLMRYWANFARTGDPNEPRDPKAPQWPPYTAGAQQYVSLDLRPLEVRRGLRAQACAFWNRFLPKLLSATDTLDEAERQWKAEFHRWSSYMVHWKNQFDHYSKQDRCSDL
# Summary of the method: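 Compound or DMSO vehicle was pin-transferred onto recombinant human AChE (50 mU/mL as dispensed) and left 30 min at room temperature. Acetylthiocholine with DTNB then started the reaction, read colorimetrically 10 min later.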
# [7] = target: Acetylcholinesterase (Homo sapiens) (UniProt P22303); test: Acetylcholinesterase (AChE) small molecule antagonists: enzyme-based qHTS assay with human liver microsomes (AID 1347399; calls by dose curve; also: nearly all actives have a fitted effect of over 60% in size); settings: Potency: qHTS inhibition
# Summary of the method: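 Recombinant human AChE (50 mU/mL in the enzyme mix) and human liver microsomes (0.25 mg/mL final) were preincubated with compound and NADPH (0.25 mg/mL final) for 30 min at 37 C. Acetylthiocholine/DTNB was then added; thiocholine was read colorimetrically after 10 min at room temperature.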
# [8] = target: Cytochrome P450 2D6 (Homo sapiens) (UniProt P10635); test: Cytochrome P450 Family 2 Subfamily D Member 6 (CYP2D6) small molecule antagonists: luciferase reporter qHTS assay (AID 1671196); also: nearly all actives have a fitted effect of over 50% in size; also: potency is read from the fitted curve at half-maximal effect
# Sequence of Cytochrome P450 2D6 (Homo sapiens) (P10635 whole entry, looked up): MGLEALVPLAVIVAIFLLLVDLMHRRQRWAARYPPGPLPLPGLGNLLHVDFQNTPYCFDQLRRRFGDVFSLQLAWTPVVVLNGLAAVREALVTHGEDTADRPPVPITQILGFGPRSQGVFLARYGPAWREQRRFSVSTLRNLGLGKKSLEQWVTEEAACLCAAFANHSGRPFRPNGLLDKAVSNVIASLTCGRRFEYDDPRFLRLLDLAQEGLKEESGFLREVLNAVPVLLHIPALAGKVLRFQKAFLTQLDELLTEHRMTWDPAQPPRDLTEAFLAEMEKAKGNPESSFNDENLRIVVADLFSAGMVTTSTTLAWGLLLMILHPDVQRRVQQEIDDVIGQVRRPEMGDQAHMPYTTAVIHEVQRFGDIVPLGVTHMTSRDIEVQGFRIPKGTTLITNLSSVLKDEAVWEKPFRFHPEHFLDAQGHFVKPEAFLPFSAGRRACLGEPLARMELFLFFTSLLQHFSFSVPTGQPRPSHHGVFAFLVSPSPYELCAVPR
# Summary of the method: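 CYP2D6 activity was followed as luminescence from its luciferin product after a 1 h NADPH-driven reaction at room temperature. Enzyme-substrate mix and compound were pre-incubated for 10 min, and the signal was read 20 min after adding detection reagent.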
SMILES,Potency [1],Potency [2],Potency [3],Potency [4],Potency [5],Potency [6],Potency [7],Potency [8]
CCOP(=S)(OCC)Oc1nc(Cl)n(C(C)C)n1,0.252 µM (active),5.03 µM (active),2.24 µM (active),inactive,1.59 µM (active),–,–,–
BrCCCCCCBr,–,–,63.3 µM (active),inactive,inactive,inactive,inactive,inactive
O=c1oc2ccccc2c(O)c1C1CCCc2ccccc21 (stereo not given),–,3.99 µM (active),inactive,inactive,31.7 µM (active),inactive,inactive,inactive
C#CCN1C(=O)COc2cc(F)c(N3C(=O)C4=C(CCCC4)C3=O)cc21,–,71 µM (active),3.99 µM (active),–,35.6 µM (active),inactive,inactive,44.8 µM (active)
O=P(O)(Oc1ccccc1)Oc1ccccc1,–,39.9 µM (active),inactive,inactive,–,inactive,inactive,inactive
ClCC(Cl)Cl,inactive,inactive,–,inactive,inactive,inactive,inactive,–
CC(C(O)c1ccccc1)N(C)C/C=C/c1ccccc1 (stereo not given),–,–,–,10.7 µM (active),inactive,inactive,inactive,0.0871 µM (active)
CC1CCC(=O)O1 (stereo not given),–,inactive,–,inactive,inactive,inactive,inactive,inactive
O=C(N[C@H]1CN2CCC1CC2)c1cc2ccoc2cn1,inactive,–,inactive,inactive,inactive,inactive,inactive,28.3 µM (active)
CCN(CC)c1nc(C)cc(OP(=S)(OC)OC)n1,0.178 µM (active),22.4 µM (active),1.78 µM (active),–,2.24 µM (active),inactive,inactive,–
CCCSC(=O)Cl,–,inactive,inactive,–,inactive,inactive,inactive,inactive
CCOP(=O)(OCC)OP(=O)(OCC)OCC,–,inactive,inactive,inactive,–,inactive,inactive,–
C#C[C@]1(O)C=C[C@H]2[C@@H]3CCC4=CC(=O)CC[C@@H]4[C@H]3CC[C@@]21CC,2.75 µM (active),4.9 µM (active),inactive,inactive,–,inactive,inactive,–
[Cl][Sn]([Cl])([Cl])[Cl],81.5 µM (active),–,32.4 µM (active),inactive,inactive,inactive,inactive,inactive
N#Cc1c(Cl)cccc1Cl,–,inactive,–,inactive,–,inactive,inactive,inactive
O=[N+]([O-])c1cccc2c([N+](=O)[O-])cccc12,–,40.1 µM (active),1.01 µM (active),24.7 µM (active),31.9 µM (active),inactive,inactive,11.3 µM (active)
CCCSP(=S)(OCC)Oc1ccc(Cl)cc1Cl (stereo not given),2.24 µM (active),2 µM (active),11.2 µM (active),inactive,2.83 µM (active),inactive,inactive,–
Nc1c(Br)cc([N+](=O)[O-])cc1[N+](=O)[O-],50.8 µM (active),inactive,1.8 µM (active),inactive,inactive,inactive,inactive,–
CCOC(=O)NC(=S)Nc1ccccc1NC(=S)NC(=O)OCC,5.03 µM (active),–,31.7 µM (active),inactive,25.2 µM (active),inactive,inactive,–
CCNc1nc(NC(C)C)nc(OC)n1,–,inactive,25.2 µM (active),inactive,–,inactive,inactive,inactive
CCCSC(=O)N(CCC)CCC,–,inactive,inactive,inactive,inactive,inactive,inactive,inactive
COC(=O)C1=CCCN(C)C1,–,inactive,inactive,inactive,–,inactive,inactive,–
CN1CCC(O)(c2ccc(F)cc2)C(C(=O)c2ccc(F)cc2)C1 (stereo not given),–,inactive,inactive,–,–,inactive,inactive,17.4 µM (active)
CC(C)CC(N(C)C)C1(c2ccc(Cl)cc2)CCC1 (stereo not given),9.77 µM (active),inactive,inactive,–,–,–,–,4.36 µM (active)
O=C1CN=C(c2ccccc2)c2cc([N+](=O)[O-])ccc2N1,inactive,–,inactive,inactive,inactive,inactive,inactive,–
CCCCOC(=O)[C@@H](C)Oc1ccc(Oc2ccc(C#N)cc2F)cc1,19.9 µM (active),7.92 µM (active),31.5 µM (active),–,inactive,inactive,inactive,–
CC1=C(C(=O)Nc2ccccc2)S(=O)(=O)CCO1,inactive,–,–,–,inactive,inactive,inactive,inactive

# Reference: PubChem BioAssay (Tox21)
